Assay results taken from PubChem BioAssay (NCATS).
Positions of bridges follow the written chain, without caps; N, C: chain ends. Non-standard residues stand in square brackets, D forms with d. Residues, ends and D or L forms follow the SMILES beside them. ξ: configuration not given here. *: point of attachment. Octanoyl(6-Me) = CCC(C)CCCCC(=O)*; ξThr(3R) = C[C@@H](O)C(N)C(=O)O; dDab = NCC[C@@H](N)C(=O)O; Dab = NCC[C@H](N)C(=O)O

What was measured:
[1] = qHTS profiling of the MIPE4 collection as inhibitors of Plasmodium falciparum (3D7) proliferation (AID 743344);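 also: scaled between DMSO vehicle wells and 0.29 µM artemisinin as full inhibition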; details: P. falciparum 3D7 in erythrocytes, SYBR Green DNA fluorescence, 72 h; at 28.5 µM unless noted
Procedure, shortened: (§1)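 Parasite DNA was quantified by SYBR Green I fluorescence (ex 485, em 535 nm) after overnight lysis in saponin/Triton buffer at room temperature. Cultures at 0.3% parasitemia and 2.5% hematocrit were first exposed to compound for 72 h at 37 C; signals were normalised to artemisinin (0.29 uM) and vehicle wells.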

[2] = qHTS profiling of the MIPE4 collection as inhibitors of Plasmodium falciparum (DD2) proliferation (AID 743345); details: P. falciparum Dd2 in erythrocytes, SYBR Green DNA, 72 h; at 28.5 µM unless noted
Procedure, shortened: as §1

[3] = qHTS profiling of the MIPE4 collection as inhibitors of Plasmodium falciparum (DD2) proliferation (Rep 2) (AID 743346); details: P. falciparum Dd2 in erythrocytes, SYBR Green DNA, 72 h; at 28.5 µM unless noted
Procedure, shortened: as §1

[4] = qHTS profiling of the MIPE4 collection as inhibitors of Plasmodium falciparum (HB3) proliferation (AID 743347);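 also: plate controls were DMSO vehicle wells for no effect and artemisinin wells for full effect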; details: P. falciparum HB3 in erythrocytes, SYBR Green DNA, 72 h; at 28.5 µM unless noted
Procedure, shortened: as §1

[5] = High-throughput drug toxicity screening in the BPDCN cell line Gen2.2 (AID 1224824); details: Gen2.2 BPDCN cells; at 45.8 µM (top of the series) unless noted;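 also: cells exposed to compounds for 48 h before reading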
Procedure, shortened: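 Gen2.2, 500 cells/well, phenol red-free RPMI/10% FBS/Pen-Strep; 48 h cpd, 37 °C/5% CO2; CTG lum, 15 min RT. Norm: DMSO = 100%, bortezomib 9.2 uM final = 0%.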

Compound	parasite growth, % of DMSO control [1] [%]	parasite growth remaining, % of DMSO control (lower = more inhibition) [2] [%]	parasite growth, % of control (lower = inhibition) [3] [%]	growth, % of control [4] [%]	cell viability, % of control (lower = more cytotoxic) [5] [%]
O=C(O)c1ccc(Nc2ncc3c(n2)-c2ccc(Cl)cc2C(c2c(F)cccc2F)=NC3)cc1	56.9	82.8	44	52.9	41.7
C=CC(=O)Nc1cc(NC(=O)c2ccc(C)c(NC(=O)c3ccno3)c2)cc(C(F)(F)F)c1	34	52.8	57.2	22.8	4.74
O=C1c2c(O)cccc2[C@@H]([C@@H]2O[C@H](CO)[C@@H](O)[C@H](O)[C@H]2O)c2cc(CO)cc(O)c21	96.2	95.6	80.5	99.2	185
CCC(C)CCCCC(=O)N[C@@H](CCN)C(=O)NC(C(=O)N[C@H](CCN)C(=O)N[C@@H]1CCNC(=O)C([C@@H](C)O)NC(=O)[C@@H](CCN)NC(=O)[C@@H](CCN)NC(=O)[C@@H](CC(C)C)NC(=O)[C@H](Cc2ccccc2)NC(=O)[C@H](CCN)NC1=O)[C@@H](C)O (stereo partly drawn) ({Octanoyl(6-Me)}-[Dab][ξThr(3R)][dDab][dDab][Dab]F[dL][dDab][dDab][ξThr(3R)]; lactam 4-C)	407	124	83.7	96.2	172
CCCCCCCCCCCC(CC1OC(=O)C1CCCCCC)OC(=O)C(CC(C)C)NC=O (stereo not given)	7.26	13.8	17	3.37	82.8
CC(=O)SCC(Cc1ccccc1)C(=O)NCC(=O)OCc1ccccc1 (stereo not given)	43.2	97.5	60.4	65.1	5.18
C[C@]12C=CC(=O)N[C@@H]1CC[C@H]1[C@H]3CC[C@@H](C(=O)Nc4cc(C(F)(F)F)ccc4C(F)(F)F)[C@@]3(C)CC[C@@H]12	9.6	9.12	23.9	26.4	58.7
OCC(O)C(O)C(O)CO (stereo not given)	88.8	105	114	95.9	59.2
O=c1ccn([C@@H]2O[C@H](CO)[C@H](O)[C@@H]2F)c(=O)[nH]1	187	100	107	645	191
O=c1c(O)c(-c2ccc(O)c(O)c2)oc2cc(O)ccc12	5.73	8.33	14.7	8.07	9.57
Cc1cncc2cccc(S(=O)(=O)N3CCCN(C(=O)CN)C[C@@H]3C)c12	85.8	89.9	51	101	35.1
COc1ccc(Nc2cc(-c3cnc(N)nc3)nc(N3CCOCC3)n2)cn1	16.3	11.1	27.1	6.14	28.9
Cc1[nH]c(C=C2C(=O)Nc3ccccc32)c(C)c1CCC(=O)O	7.83	176	138	27.3	12.9
CCOc1cc2c(c(F)c1OCC)C(=N)N(CC(=O)c1cc(N3CCOCC3)c(OC)c(C(C)(C)C)c1)C2	5.53	7.24	11.7	6.22	4.1
NS(=O)(=O)OC[C@@H]1C[C@@H](n2ccc3c(N[C@H]4CCc5ccccc54)ncnc32)C[C@H]1O	23.8	92.9	46.9	51	6.59
C=CC[C@@H]1C=C(C)C[C@H](C)C[C@H](OC)[C@H]2O[C@@](O)(C(=O)C(=O)N3CCCC[C@H]3C(=O)O[C@H](C(C)=C[C@@H]3CC[C@H](O)[C@H](OC)C3)[C@@H](C)[C@@H](O)CC1=O)[C@@H](C)C[C@@H]2OC	8.55	8.99	10.3	44.7	17.2
COc1cc(C[C@@H](CO)[C@H](CO)Cc2ccc(O)c(OC)c2)ccc1O	90.4	100	80.4	96.5	55.1
Cc1cn([C@@H]2O[C@H](CO)[C@@H](O)[C@H]2F)c(=O)[nH]c1=O	100	94.7	78.6	323	189
CCCCCCCCCCCCc1ccc(S(=O)(=O)Nc2nncs2)cc1	79.3	92.3	80.6	117	86
Cc1cnn(C)c1C(=O)Nc1cc(Nc2ccc3c(C=Cc4ccccn4)n[nH]c3c2)ccc1F	4.63	12.8	19.1	6.36	97.2
CCc1ccc(C(=O)Nc2cc(CN3CCN(C)CC3)cc(C(F)(F)F)c2)cc1C#Cc1cnc2ccnn2c1	5.7	6.73	10.5	3.13	4.8
C=CC(=O)Nc1ccc2ncnc(Nc3ccc(OCc4cccc(F)c4)c(Cl)c3)c2c1	6.97	19.9	16.4	5.29	13
O=C(C=Cc1ccc(CN(CCO)CCc2c[nH]c3ccccc23)cc1)NO	4.37	6.71	8.38	2.54	4.89
C[C@@]12C(=O)OC(=O)[C@@]1(C)C1CCC2O1	12.4	14.9	13.5	7.05	5.4
CC(=O)N1CCN(c2ccc(OCc3nn(C)c(C)c3-c3cccc4c(CCCOc5cccc6ccccc56)c(C(=O)O)n(Cc5cccnc5)c34)cc2)CC1	5.7	9.41	10.7	2.86	36.4
c1cncc(CN2CCC(n3ncc4c(N5CCOCC5)nc(-c5ccc6[nH]ccc6c5)nc43)CC2)c1	4.76	6.76	18.3	8.55	12.4
